Bioassay records from PubChem.
In the library only some 31% were active in any assay of this set; here they are far more common.
CYP2C19 inh: inhibitors of human CYP2C19; P33261; CYP2C19 Supersomes, luciferin-H EGE luminescence, 30 min; inhibition, % at 5 µM; hit rate 21% among 96,000;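 active = CYP2C19 inhibition above a set limit at 5 µM in the primary screen, cut at about 50% in these data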
Target sequence (P33261 whole entry, looked up): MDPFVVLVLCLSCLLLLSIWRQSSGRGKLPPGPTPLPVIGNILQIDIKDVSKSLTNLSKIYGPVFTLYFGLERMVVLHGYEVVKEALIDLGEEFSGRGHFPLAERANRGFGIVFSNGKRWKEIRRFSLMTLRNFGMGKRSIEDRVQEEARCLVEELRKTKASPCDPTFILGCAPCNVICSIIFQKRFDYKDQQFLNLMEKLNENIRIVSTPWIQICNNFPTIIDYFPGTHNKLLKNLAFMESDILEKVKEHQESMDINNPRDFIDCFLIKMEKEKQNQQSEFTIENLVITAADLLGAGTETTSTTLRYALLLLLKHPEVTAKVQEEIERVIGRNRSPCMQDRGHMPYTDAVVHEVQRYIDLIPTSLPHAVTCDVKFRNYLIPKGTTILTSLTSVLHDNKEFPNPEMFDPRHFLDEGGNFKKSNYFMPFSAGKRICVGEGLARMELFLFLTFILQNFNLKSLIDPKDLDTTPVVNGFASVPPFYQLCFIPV
CYP2C9 inhib: inhibitors of human CYP2C9. P11712. CYP2C9 Supersomes, luciferin-H conversion, luminescence. inhibition, % at 5 µM. hit rate 20% among 96,000. AID 777;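 active = blocking of liver enzyme CYP2C9 beyond about 50% at 5 µM, limit read from the data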
CYP2C9 act: CYP2C9 (human) activation | P11712 | recombinant CYP2C9, luciferin-H conversion, luminescence; hits give high values; factor 1 = untreated enzyme, 0 = blocked | activation factor at 5 µM | hit rate 1.4% among 96,000;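 active = activation factor of 2 or more for CYP2C9 at a 5 µM dose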
CYP2C19 act: increases human CYP2C19 enzyme activity. P33261. recombinant CYP2C19, luciferin-H EGE luminescence; hits give high values; 0 = fully inhibited enzyme, 1 = untreated enzyme. activation factor at 5 µM. 96,000 tested, under 10 active. AID 1025;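 active = activation factor of at least 2 at 5 µM in the primary screen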
Hits are given with their value; – = inactive.

SMILES	CYP2C19 inh	CYP2C9 inhib	CYP2C9 act	CYP2C19 act
O=C(CSc1nc2c(sc3ccccc32)c(=O)n1CCO)NCC1CCCO1 (configuration not stated)	–	–	–	–
Clc1ccc(OCc2nnc(SCCN3CCCCC3)n2Cc2ccco2)cc1	–	–	–	–
COc1ccc(-c2nc3cnccn3c2Nc2ccc(C)cc2)cc1	75.4	79.6	–	–
Cc1cc(N(C)C)nc(SC(C)C)n1	–	–	–	–
O=C1CCCC2=C1C1(CCCCC1)N=C(Nc1nc3ccccc3s1)N2	–	–	–	–
COc1ccc(CNC(=O)Nc2cccs2)cc1OC	–	–	–	–
CCC(C)C(=O)Nc1nc(C)c(-c2csc(Nc3cc(OC)ccc3OC)n2)s1 (configuration not stated)	–	75	–	–
CCOCCCn1c(=NC(=O)c2ccc(OC)c(OC)c2)c(C#N)cc2c(=O)n3cccc(C)c3nc21	–	–	–	–
CCOC(=O)c1sc(-c2ccc(OC)cc2)cc1N	65	68	–	–
CCCCNC(=O)c1ccc(S(=O)(=O)c2ccc(Cl)cc2)c(NC(C)=O)c1	–	–	–	–
C=CCc1cc(C=O)cc(OC)c1OCc1c(Cl)cccc1Cl	–	–	–	–
COc1ccc(CNC(=O)COC(=O)c2cccnc2Nc2cccc(C(F)(F)F)c2)cc1	–	–	–	–
CCCCn1nnnc1SCC(=O)c1cc(Cl)ccc1OC	74.5	–	2	–
O=C(N/N=C/c1ccc(Cl)c([N+](=O)[O-])c1)c1ccc2nc[nH]c2c1	–	–	–	–
CC(C(=O)NCc1ccccc1)N(CCN1CCOCC1)C(=O)c1snc(C(N)=O)c1N (configuration not stated)	–	–	–	–
COc1cccc(C2=NOC(C(=O)Nc3cccc(C(C)=O)c3)C2)c1OC (configuration not stated)	58.4	–	–	–
C=CCNc1sc(C(=O)c2ccccc2)c(N)c1C#N	–	–	–	–
CC(C)(C)C1CCC(OC(=O)c2ccncc2)CC1 (configuration not stated)	98.8	94.2	–	–
CCC(Sc1nc2c(c(=O)[nH]1)CCC2)C(=O)Nc1cccc(OC)c1 (configuration not stated)	–	62	–	–
CCOC(=O)N1CCC(NC(=O)CC(NS(=O)(=O)c2ccc(Cl)cc2)c2ccco2)CC1 (configuration not stated)	60	54	–	–
CCOC(=O)c1cc2cc(F)ccc2nc1C	–	–	–	–
CN(C)c1ccc(NC(=O)CN2CCN(CC(=O)Nc3ccc(F)cc3)CC2)cc1	–	–	–	–
CC(=O)N1CCCc2cc(S(=O)(=O)NCc3ccc(C)cc3)ccc21	82	–	–	–
CC(C)(C)N1C(=O)c2ccc(C(=O)NCc3ccco3)cc2C1=O	–	–	–	–
Cn1c(Oc2ccccc2NCc2cc(Br)ccc2O)cc(=O)n(C)c1=O	76.3	94.8	–	–
SMILES	CYP2C19 inh	CYP2C9 inhib	CYP2C9 act	CYP2C19 act
CCOC(=O)C1CCCN(C(=O)c2ccccc2Oc2ccccc2)C1 (configuration not stated)	87	99	–	–
CN(CC(=O)NCc1ccccc1)S(=O)(=O)c1cnc[nH]1	100	80	–	–
CCCCN(CC)S(=O)(=O)c1ccc(C(=O)Nc2nnc(CSC)o2)cc1	–	82	–	–
O=C1CS/C(=C\[N+](=O)[O-])N1c1ccccc1	–	–	–	–
O=C(COc1ccccc1)Nc1ccccc1C(=O)NCc1ccco1	58	64	–	–
O=C(Nc1cc(C(F)(F)F)ccc1N1CCCCC1)c1ccc(Br)o1	–	–	–	–
Cc1ccc(-c2nc3cnccn3c2Nc2ccccc2)o1	82.6	76.5	–	–
C=CCn1c(SCCC#N)nnc1-c1ccncc1	55	–	–	–
CN(Cc1cccs1)C(=O)COc1ccc(-c2nnco2)cc1	74.7	–	–	–
CCOC(=O)c1sc2nccc(N(C)C)c2c1N=CNOCc1ccccc1	61.0	72.3	–	–
CCc1ccc(C2CC(c3ccco3)=NN2S(C)(=O)=O)cc1 (configuration not stated)	62	–	–	–
CC(=O)c1cc(CN2C(=O)c3ccccc3C2=O)cs1	96	–	–	–
CCCC(C)C(=O)NCc1ccccc1OC (configuration not stated)	–	–	–	–
